A selection: hits, their analogues and other compounds. The true share with any hit is near 17%.
TGFb SMAD3 inh = inhibitors of TGF-b signaling; actives 1.2% (n = 410,000); HepG2 CAGA-GFP TGF-b/SMAD3 reporter, GFP fluorescence, 18 h; TGF-beta stimulated, 500 pg/mL final; Potency, µM (doses to about 46.1 µM), for the others: at the highest dose activity, negative = inhibition, hits mostly inhibitors; also: % is scaled to controls: 0 for no effect and ±100 for the full control effect; nearly all actives have a fitted effect of over 65% in size
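Inhibition of TGF-beta-driven CAGA-GFP reporter expression in HEPG2 cells is measured by cellular GFP fluorescence after 18 h stimulation with 500 pg/mL recombinant TGF-beta in 1% FBS medium at 37 degrees C.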
DT40 TDP1 no CPT = qHTS for Inhibitors of human tyrosyl-DNA phosphodiesterase 1 (TDP1): qHTS in cells in absence of CPT; DT40 Tdp1-/- hTDP1 cells, no CPT, ATP luminescence, 48 h; Potency, µM (highest dose often 46.2 µM), without a hit: at the highest dose activity change, negative = growth inhibition, actives largely listed as inhibitors; actives 15% (n = 420,000); also: % is scaled to controls: 0 for no effect and ±100 for the full control effect; nearly all actives have a fitted effect of over 55% in size
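Chicken DT40 Tdp1-/- cells complemented with human TDP1, screened without camptothecin (DMSO vehicle only), 400 cells/well. Compounds pin-transferred, cells incubated at 37 °C for at least 48 hr. Growth read as ATP-dependent luminescence (CellTiter-Glo, 30 min at RT).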
HT1080 IDH1KD tx = HT-1080 IDH1 knockdown cell toxicity (counter line); HT-1080 IDH1 knockdown viability, ATP luminescence, 48 h; Potency, µM (top dose mostly 46.1 µM), without a hit: at the highest dose activity, negative = toxicity, hits mostly cytotoxic; actives 2% (n = 360,000); AID 686971;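 also: 0% = DMSO wells and -100% = cell-free medium wells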
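IDH1KD HT-1080 cells, 750/well, RPMI + 5% FBS; compound pinned after 2 h settling; 48 h, 37 °C; CellTiter-Glo luminescence; % activity normalised to DMSO and no-cell wells; curves fitted, classed by r2 and efficacy.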
HT1080-NT tox = kills 2HG-producing HT-1080-NT fibrosarcoma cells. HT-1080-NT fibrosarcoma viability, CellTiter-Glo ATP luminescence, 48 h. Potency, µM (top dose mostly 46.1 µM), for the others: top-dose activity, negative = less viability, usual class: cytotoxic. actives 1.6% (n = 360,000);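 also: NT is the 2HG producing partner of a matched IDH1 knockdown line; 0% = DMSO-treated cells and -100% = media-only wells without cells; nearly all actives have a fitted effect of over 55% in size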
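Compounds were tested in concentration-response format on HT-1080-NT cells for 48 hours at 37 degrees C. Cell viability came from CellTiter-Glo luminescence; curves were classified by r2, response magnitude and activity.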
TDP1 cell CPT = DT40-hTDP1 cell growth loss with CPT; Potency, µM (series often up to 46.2 µM), for inactives: at the highest dose activity change, negative = growth inhibition, usual class: inhibitors; actives 12% (n = 420,000); chicken DT40 Tdp1-/-;hTDP1 cells + 20 nM CPT, ATP luminescence, 48 h; also: % is scaled to controls: 0 for no effect and ±100 for the full control effect; nearly all actives have a fitted effect of over 55% in size
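Chicken DT40 Tdp1-/- cells complemented with human TDP1, 400 cells/well, exposed to compounds plus 20 nM camptothecin for at least 48 h at 37 C; viability read as ATP content by CellTiter-Glo luminescence.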
HepG2 viability = kills HepG2 cells in TGF-b inhibitor counter-screen. Potency, µM (highest dose often 46.1 µM), without a hit: at the top dose activity change, negative = cytotoxicity, hits mostly cytotoxic. actives 0.76% (n = 410,000). HepG2 CAGA-GFP viability, ATP luminescence, 18 h
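CellTiter-Glo luminescence gave cytotoxicity after 18 hours at 37 degrees C. The cells were HepG2 CAGA-GFP in 1% FBS DMEM, stimulated with 500 pg/mL TGF-beta after compound addition. %Activity was normalised to no-cell wells (complete cell-killing) and DMSO (no toxicity), and curves were fitted and classified.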
Active calls of the source: *; ? = inconclusive; . = no result given; [ ] = remark or other dose. Calls follow the shape of the dose curve; as a rule, active = well fitted curve in the direction sought with a large enough effect; inconclusive = small, poorly fitted or top-dose-only effect, or another doubt; inactive = no such curve, though single readings can be large; an effect the other way counts as inactive or inconclusive. Potency is read from the fitted curve at half-maximal effect.

SMILES	TGFb SMAD3 inh	DT40 TDP1 no CPT	HT1080 IDH1KD tx	HT1080-NT tox	TDP1 cell CPT	HepG2 viability
CCCCn1c(-c2csc(C(C)C)c2)n[nH]c1=S	-7%	-12%	-1%	-8%	-15%	-41%
COc1ccc(C(=O)N2CCC(O)(c3ccc(Cl)cc3)CC2)cc1OC	4%	-12%	3%	-12%	-14%	-19%
CC(NCCCOc1cccc2ccccc12)c1ccccc1 (stereo unspecified)	?	18µM*	?	?	?	20µM*
O=C(NC1CCCCC1c1ccccc1)c1ccccc1 (stereo unspecified)	5%	-29%	15%	-1%	-19%	5%
COc1cc2c(cc1OC)C(C)N(C(=O)c1cc(Cl)nc(Cl)c1)CC2 (stereo unspecified)	3%	?	?	?	7.3µM*	-5%
COc1ccc(S(=O)(=O)c2c(SC)nn(CC(=O)Nc3cccc(C)c3C)c2N)cc1	?	?	.	.	-17%	2%
CCOc1cccc2cc(C(=O)NCc3cccnc3)c(=O)oc12	-17%	-15%	11%	-1%	2%	-4%
CCC1CCc2c(sc3ncnc(N4CCOCC4)c23)C1 (stereo unspecified)	-12%	18µM*	-1%	-13%	?	-34%
CCCNC(=O)c1ccc2c(c1)sc1nc(-c3ccc(C)cc3)cn12	-16%	5.8µM*	.	.	5.8µM*	1%
c1ccc(C[n+]2c(-c3ccccc3)csc2Nc2ccccc2)cc1	?	?	4%	10%	10µM*	0%
CCC1(C2CCN(Cc3ccc(OC)cc3)CC2)NC(=O)N(CC2COc3ccccc3O2)C1=O (stereo unspecified)	.	?	.	.	-16%[9.04 µM]	.
Cc1cccc(C)c1-n1nnnc1C(c1ccnc2ccccc12)N1CCCN(C(=O)OC(C)(C)C)CC1 (stereo unspecified)	.	18µM*	?	16%	?	.
COCCN(C(=O)CSc1ccc2c(c1)OCCO2)c1c(N)n(CC(C)C)c(=O)[nH]c1=O	-3%	-3%	4%	6%	9%	-4%
CCC(=O)Nc1ccc(SC#N)cc1C	?	5µM*	7.9µM*	?	6.5µM*	-42%
CC(C)(C)C(=O)c1c(N)[nH]c(C(=O)c2ccccc2)c1-c1ccc(Cl)cc1Cl	.	?	1%	10%	?	.
COc1ccc(C(=O)C2CCN(C(=S)NCCc3ccc(OC)c(OC)c3)CC2)cc1	?	12µM*	-21%	-4%	16µM*	-28%
O=C(NC(=S)Nc1cccc(S(=O)(=O)NC2=NCCC2)c1)c1cc(-c2ccco2)nc2ccccc12	-14%	3.7µM*	1.6µM*	9.2µM*	4.6µM*	2%
O=C(Nc1ccc(F)cc1)C(c1ccnc2ccccc12)N1CCN(c2cccc(C(F)(F)F)n2)CC1 (stereo unspecified)	.	21µM*	?	?	?	.
O=S(=O)(Nc1ccc(Cc2ccncc2)cc1)c1ccc(Cl)c(Cl)c1	?	?	?	?	?	-34%
CC1(C(=O)Nc2cccc3cccnc23)CCN1Cc1ccc(-c2ccccc2)o1 (stereo unspecified)	-23%	18µM*	-11%	-1%	23µM*	-34%
CC(C)Cc1nc(N2CCN(C(=O)C(C)C)CC2)c(C#N)c2c1CCC2	?	?	-17%	0%	21µM*	-37%
